# Active and inactive are the calls of the source. Unless noted, how the calls were made is not given here.
# Legend:
# [1] = system: Wnt5a (protein binding on small-molecule microarray); assay: Wnt5a binders on small-molecule microarray, primary screen, biophysical, 635/667 nm fluorescence (AID 1142); settings: 635 nm fluorescence, higher = more signal;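 further: fluorescence read at 667 nm with signal to noise per printed feature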
# [2] = cell viability in Huh7 cells, primary screen, cytotoxicity control for HCV replication inhibitor project, CellTiter-Glo luminescence, basal, 48 h (AID 1143); settings: Huh7 HCV replicon, higher = more signal, called active from +8 up or from −8 down;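 further: Huh7 hepatoma cells carrying a hepatitis C replication reporter with no stimulus; test concentration not given here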
# [3] = P. aeruginosa biofilm formation inhibitors, primary screen, PAO1 strain, BacTiter-Glo luminescence, LB-PBS (AID 1144); settings: 12 h, higher = more signal
# [4] = CREB reporter modulators without forskolin, primary screen, cell-based, PC12, CRE-LacZ reporter, unstimulated (AID 1145); settings: no forskolin, luminescence, 4.5 h, higher = more signal, called active from +8 up or from −8 down
# [5] = CREB reporter modulators under forskolin, primary screen, cell-based, PC12, CRE-LacZ reporter, forskolin-stimulated (AID 1146); settings: luminescence, 4.5 h, higher = more signal, called active from +8 up or from −8 down;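 further: PC12 cells with 6xCRE LacZ reporter stimulated by forskolin 10 µM; beta-galactosidase reporter signal reflecting CREB driven transcription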
# [6] = target: Streptavidin (Streptomyces avidinii) (UniProt P22629); assay: streptavidin binders on small-molecule microarray, primary screen, artefact control for SMM compound annotation, biophysical, 635/667 nm fluorescence (AID 1147); settings: streptavidin binding, higher = more signal;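 further: signal reflects streptavidin binding to arrayed compounds as a control protein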
# Sequence of Streptavidin (Streptomyces avidinii) (P22629 whole entry, looked up): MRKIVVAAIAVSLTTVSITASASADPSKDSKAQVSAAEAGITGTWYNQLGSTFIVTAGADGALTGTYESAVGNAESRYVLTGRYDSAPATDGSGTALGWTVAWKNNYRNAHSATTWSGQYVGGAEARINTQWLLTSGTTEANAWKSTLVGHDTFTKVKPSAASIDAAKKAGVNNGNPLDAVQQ
# [7] = small-molecule binders of probe aInhba, primary screen, biochemical, small-molecule microarray, 635/667 nm fluorescence (AID 1148); settings: higher = more signal;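 further: score merges 667nm spot fluorescence with signal-to-noise for antibody binding to printed compounds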
# Torsin-1A (Homo sapiens) [8] = target: Torsin-1A (Homo sapiens) (UniProt O14656); assay: torsin A binders from cell lysate, primary screen, small-molecule microarray, wild-type, 635/667 nm (AID 1149); settings: COS7 hTOR1A-WT lysate, 635 nm fluorescence, higher = more signal
# Sequence of Torsin-1A (Homo sapiens) (O14656 whole entry, looked up): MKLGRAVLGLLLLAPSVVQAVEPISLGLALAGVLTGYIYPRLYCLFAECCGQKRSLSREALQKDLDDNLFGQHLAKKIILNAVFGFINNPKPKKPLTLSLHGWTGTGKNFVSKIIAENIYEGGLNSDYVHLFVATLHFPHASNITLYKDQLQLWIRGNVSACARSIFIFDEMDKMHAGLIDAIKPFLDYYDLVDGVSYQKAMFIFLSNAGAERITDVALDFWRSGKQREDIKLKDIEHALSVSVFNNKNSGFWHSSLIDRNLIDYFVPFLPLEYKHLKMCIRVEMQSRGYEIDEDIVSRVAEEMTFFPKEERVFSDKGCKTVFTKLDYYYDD
# Torsin-1A (Homo sapiens) [9] = target: Torsin-1A (Homo sapiens) (UniProt O14656); assay: small-molecule binders of mutant TOR1A in lysate, primary screen, cell lysate, small-molecule microarray, COS7 lysate, 635/667 nm fluorescence (AID 1150); settings: COS7 hTOR1A mutant lysate, 635 nm fluorescence, higher = more signal;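 further: score pools 667 nm emission and signal to noise measuring lysate protein binding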
# [10] = system: Sonic hedgehog protein (Shh); assay: small-molecule binders of Shh protein, primary screen, biochemical, small-molecule microarray, 635/667 nm fluorescence (AID 1151); settings: small-molecule microarray binding, 635 nm fluorescence; higher = more signal;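 further: Shh protein binding to compounds spotted on small-molecule microarray slides; score combines spot fluorescence intensity with signal-to-noise across triplicate slides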
SMILES,composite z-score [1],z-score [2],z-score [3],z-score [4],z-score [5],composite z-score [6],composite z-score [7],composite z-score (Torsin-1A (Homo sapiens) [8]),composite z-score (Torsin-1A (Homo sapiens) [9]),composite z-score [10]
CN(C)CCCC[C@@H]1NC(=O)[C@@H]2C[C@H](C(=O)NCCCCCCN)[C@H](c3cccc(OCCO)c3)N2C1=O,0.017,-0.96 (inactive),0.168 (inactive),0.139 (inactive),-0.347 (inactive),2.1,0.831,1.17,1.99,0.68
COCCOC(=O)N1C(=O)[C@@]2(c3ccccc31)[C@H](c1ccc(O)cc1)N1[C@H](c3ccccc3)[C@H](c3ccccc3)OC(=O)[C@H]1[C@@H]2C(=O)Nc1nc2ccccc2s1,0.243,-1.67 (inactive),0.272 (inactive),-0.467 (inactive),2.42 (inactive),0.795,0.225,0.514,1.23,1.13
O=C1c2ccccc2[C@](Cc2ccccc2I)(C(=O)NCCN2CCOCC2)[C@H](c2ccc(CO)cc2)N1Cc1ccccc1Cl,0.66,-2.57 (inactive),0.825 (inactive),-0.0512 (inactive),-1.01 (inactive),0.851,0.62,0.442,0.244,1.43
C=CCNC(=O)[C@@H]1[C@H]2C(=O)O[C@H](c3ccccc3)[C@H](c3ccccc3)N2[C@H](c2ccccc2OCCO)[C@@]12C(=O)N(C(=O)OCCOC)c1ccccc12,0.562,-4.46 (inactive),1.23 (inactive),0.204 (inactive),-0.768 (inactive),0.209,-0.0259,0.226,0.603,2.17
CC(CO)N1C(=O)[C@@H]2C3C(=O)OCCC/C=C\[C@H]3OC23C=CCN(C(C)(C)C)C(=O)[C@@H]13 (stereo not given in full),-0.221,0.559 (inactive),-0.818 (inactive),-0.488 (inactive),0.636 (inactive),-0.221,-0.128,1.17,2.21,0.777
CN1C(=O)C2C=CC(C(O)c3ccco3)N(Nc3ccccc3)C2C1=O (stereo not given),0.148,1.11 (inactive),-0.197 (inactive),-0.133 (inactive),0.0834 (inactive),0.437,-0.0131,0.336,-0.59,0.59
O=C1C[C@@](C(=O)NCC(F)(F)F)(c2ccc([N+](=O)[O-])cc2)[C@@H](c2ccc(CO)cc2I)N1C1CCCCC1,0.318,-4.26 (inactive),-0.148 (inactive),0.558 (inactive),-0.503 (inactive),0.514,-0.0421,0.281,0.35,0.491
C=CCC(OC(C)=O)[C@@H]1[C@@H](N(Cc2ccc(-c3ccccc3)cc2)C(=O)c2ccc(-c3ccccc3)cc2)c2cc(OCCCO)ccc2N1C(=O)Cc1ccc2ccccc2c1 (stereo not given in full),0.102,0.315 (inactive),-0.0138 (inactive),0.208 (inactive),0.411 (inactive),0.497,0.0051,-0.395,0.42,0.523
COc1ccc(CCNC(=O)[C@@]2(C)c3ccccc3C(=O)N(C(C)C)[C@H]2c2ccc(CO)cc2)cc1,0.435,-1.03 (inactive),1.08 (inactive),0.827 (inactive),0.727 (inactive),0.454,-0.102,0.0534,-0.176,0.794
O=C(CS)NCCCCCCNC(=O)[C@@H]1C[C@@H]2C(=O)N[C@@H](Cc3ccccc3)C(=O)N2[C@@H]1c1cccc(OCCO)c1,0.879,0.0037 (inactive),-0.614 (inactive),-0.134 (inactive),-0.112 (inactive),0.253,-0.163,1.1,1.48,1.49
Cc1ccc(S[C@]2(C(=O)NC3CC3)CC(=O)N(Cc3ccccc3)[C@@H]2c2ccc(CO)cc2I)cc1,-0.232,-2.1 (inactive),-0.0682 (inactive),1.04 (inactive),1.03 (inactive),-0.716,0.235,-1.19,-1.63,-0.517
O=C(c1ccccc1)N1C(=O)[C@]2(COC(c3ccc(OCCCO)cc3)=N2)Cc2ccccc21,0.363,-3.03 (inactive),-0.382 (inactive),1.03 (inactive),0.822 (inactive),0.532,0.249,0.273,0.87,0.658
COC(=O)C(CC#Cc1ccc2c(c1)[C@]1(C(=O)N2)[C@H](c2ccc(OCCO)cc2)N2[C@H](c3ccccc3)[C@H](c3ccccc3)OC(=O)[C@H]2[C@@H]1C(=O)N1CCc2cc(OC)c(OC)cc2C1)C(=O)OC,0.714,-0.6 (inactive),0.188 (inactive),-0.0688 (inactive),2.19 (inactive),1.52,0.542,0.668,0.623,1.91
CCCCCN1CC=CC23O[C@@H]4/C=C\CCC(C)OC(=O)C4[C@H]2C(=O)N(C(C)CO)[C@@H]3C1=O (stereo not given in full),-0.105,0.28 (inactive),-0.818 (inactive),-1.17 (inactive),-0.672 (inactive),-0.659,-0.0933,-1.11,-0.742,1.09
CN(C)CCCCCCNC(=O)[C@H]1C[C@H]2C(=O)N[C@@H](CCCCN)C(=O)N2[C@H]1c1cccc(OCCO)c1,1.73,0.0574 (inactive),0.949 (inactive),0.688 (inactive),0.691 (inactive),2.14,0.778,3.76,3.35,1.43

# From PubChem BioAssay
